Experimental data published in PubChem BioAssay AID1159580 (chemical genetic matrix, 2015).
The campaign covered roughly 5,500 compounds. About 2,000 (36%) were called active. Another 18% or so got no clear call; they are omitted. No stated cut-off is given here; in the data, active means normalized growth mostly below about 0.91 (no sharp cut-off); inconclusive means no clear call, values can overlap the other calls; inactive means mostly above about 0.92. The list shows a part of the results.

Assay: chemical genetic growth profiling, strain panel (AID 1159580);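 further: tested at 20 µM; growth read once vehicle control cultures reached saturation at 30 °C; 1 = growth at the plate median or of vehicle wells; lower values mean less growth of the strain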
Conditions: growth OD

Measured: normalized growth

Nc1ncnc2c1ncn2[C@@H]1O[C@H](CO)[C@@H](O)[C@H]1O
inactive: S. cerevisiae deletion strains, locus YJR066W, strain TOR1, active compounds read low 0.966 | S. cerevisiae deletion strains, locus YJR075W, strain HOC1, active compounds read low 0.99 | S. cerevisiae deletion strains, locus YKL009W, strain mrt4, active compounds read low 0.961 | S. cerevisiae deletion strains, locus YKL068W, active compounds read low 0.983 | S. cerevisiae deletion strains, locus YKL085W, strain MDH1 (second series), active compounds read low 0.965 | S. cerevisiae deletion strains, locus YKL085W, strain MDH1, active compounds read low 0.965 | S. cerevisiae deletion strains, locus YKL160W, strain elf1, active compounds read low 0.955 | S. cerevisiae deletion strains, locus YKR001C, strain vps1, active compounds read low 0.997 | S. cerevisiae deletion strains, locus YKR026C, strain gcn3, active compounds read low 0.987 | S. cerevisiae deletion strains, locus YKR091W, strain srl3, active compounds read low 0.994 | S. cerevisiae deletion strains, locus YLL001W, strain dnm1, active compounds read low 0.922 | S. cerevisiae deletion strains, locus YLL026W, active compounds read low 0.99 | S. cerevisiae deletion strains, locus YLL041C, strain sdh2, active compounds read low 0.99 | S. cerevisiae deletion strains, locus YLR027C, strain aat2, active compounds read low 0.994 | S. cerevisiae deletion strains, locus YLR039C, strain RIC1, active compounds read low 0.95 | S. cerevisiae deletion strains, locus YLR058C, strain SHM2, active compounds read low 0.971 | S. cerevisiae deletion strains, locus YLR102C, strain apc9, active compounds read low 0.978 | S. cerevisiae deletion strains, locus YLR113W, strain HOG1, active compounds read low 1.01 | S. cerevisiae deletion strains, locus YLR221C, strain rsa3, active compounds read low 0.95 | S. cerevisiae deletion strains, locus YLR258W, strain gsy2, active compounds read low 0.975 | S. cerevisiae deletion strains, locus YLR262C, strain YPT6 (second series), active compounds read low 0.974 | S. cerevisiae deletion strains, locus YLR262C, strain YPT6, active compounds read low 0.913 | S. cerevisiae deletion strains, locus YLR268W, strain sec22, active compounds read low 1 | S. cerevisiae deletion strains, locus YLR320W, strain mms22, active compounds read low 0.939 | S. cerevisiae deletion strains, locus YLR330W, strain CHS5, active compounds read low 0.993 | S. cerevisiae deletion strains, locus YLR342W, strain FKS1 (second series), active compounds read low 1.03 | S. cerevisiae deletion strains, locus YLR342W, strain FKS1, active compounds read low 0.993 | S. cerevisiae deletion strains, locus YLR357W, strain rsc2, active compounds read low 0.983 | S. cerevisiae deletion strains, locus YLR370C, strain arc18, active compounds read low 0.967 | S. cerevisiae deletion strains, locus YLR371W, strain rom2, active compounds read low 0.978 | S. cerevisiae deletion strains, locus YLR384C, strain iki3, active compounds read low 0.982 | S. cerevisiae deletion strains, locus YLR418C, strain cdc73, active compounds read low 0.945 | S. cerevisiae deletion strains, locus YML016C, strain PPZ1, active compounds read low 0.987 | S. cerevisiae deletion strains, locus YML032C, strain rad52, active compounds read low 0.949 | S. cerevisiae deletion strains, locus YML120C, strain ndi1, active compounds read low 0.952 | S. cerevisiae deletion strains, locus YML124C, strain tub3, active compounds read low 0.988 | S. cerevisiae deletion strains, locus YMR058W, strain fet3, active compounds read low 0.995 | S. cerevisiae deletion strains, locus YMR078C, strain ctf18, active compounds read low 0.972 | S. cerevisiae deletion strains, locus YMR125W, strain sto1, active compounds read low 0.982 | S. cerevisiae deletion strains, locus YMR129W, active compounds read low 0.995 | S. cerevisiae deletion strains, locus YMR205C, strain PFK2, active compounds read low 0.944 | S. cerevisiae deletion strains, locus YMR223W, strain ubp8, active compounds read low 0.956 | S. cerevisiae deletion strains, locus YMR231W, strain pep5, active compounds read low 0.992 | S. cerevisiae deletion strains, locus YMR263W, strain SAP30, active compounds read low 0.982 | S. cerevisiae deletion strains, locus YMR307W, strain GAS1, active compounds read low 0.98 | S. cerevisiae deletion strains, locus YNL067W, strain RPL9B, active compounds read low 0.967 | S. cerevisiae deletion strains, locus YNL071W, strain lat1, active compounds read low 1 | S. cerevisiae deletion strains, locus YNL153C, strain GIM3, active compounds read low 0.98 | S. cerevisiae deletion strains, locus YNL183C, strain NPR1, active compounds read low 0.975 | S. cerevisiae deletion strains, locus YNL209W, strain ssb2, active compounds read low 0.988 | S. cerevisiae deletion strains, locus YNL233W, strain BNI4, active compounds read low 0.991 | S. cerevisiae deletion strains, locus YNL248C, strain rpa49, active compounds read low 1.01 | S. cerevisiae deletion strains, locus YNL250W, strain rad50, active compounds read low 0.978 | S. cerevisiae deletion strains, locus YNL271C, strain bni1, active compounds read low 0.979 | S. cerevisiae deletion strains, locus YNL298W, strain CLA4, active compounds read low 0.963 | S. cerevisiae deletion strains, locus YNL307C, strain MCK1, active compounds read low 0.978 | S. cerevisiae deletion strains, locus YNL322C, strain KRE1 (second series), active compounds read low 0.978 | S. cerevisiae deletion strains, locus YNR049C, strain mso1, active compounds read low 0.982 | S. cerevisiae deletion strains, locus YNR052C, strain pop2, active compounds read low 0.977 | S. cerevisiae deletion strains, locus YOL006C, strain TOP1, active compounds read low 1.02 | S. cerevisiae deletion strains, locus YOL012C, strain htz1 0.737 | S. cerevisiae deletion strains, locus YOL147C, strain pex11, active compounds read low 0.987 | S. cerevisiae deletion strains, locus YOR001W, strain rrp6, active compounds read low 1.02 | S. cerevisiae deletion strains, locus YOR061W, strain CKA2, active compounds read low 0.96 | S. cerevisiae deletion strains, locus YOR069W, strain VPS5, active compounds read low 0.99 | S. cerevisiae deletion strains, locus YOR070C, strain gyp1, active compounds read low 0.987 | S. cerevisiae deletion strains, locus YOR080W, strain dia2, active compounds read low 0.995 | S. cerevisiae deletion strains, locus YOR083W, strain WHI5, active compounds read low 0.96 | S. cerevisiae deletion strains, locus YOR106W, strain vam3, active compounds read low 0.971 | S. cerevisiae deletion strains, locus YOR136W, strain idh2, active compounds read low 0.982 | S. cerevisiae deletion strains, locus YOR144C, strain elg1, active compounds read low 0.978 | S. cerevisiae deletion strains, locus YOR184W, strain ser1, active compounds read low 0.967 | S. cerevisiae deletion strains, locus YOR231W, strain MKK1, active compounds read low 1.03 | S. cerevisiae deletion strains, locus YOR265W, strain rbl2, active compounds read low 0.983 | S. cerevisiae deletion strains, locus YOR270C, strain vph1, active compounds read low 0.966 | S. cerevisiae deletion strains, locus YOR290C, strain snf2, active compounds read low 0.955 | S. cerevisiae deletion strains, locus YOR316C, strain cot1, active compounds read low 0.978 | S. cerevisiae deletion strains, locus YPL051W, strain arl3, active compounds read low 0.988 | S. cerevisiae deletion strains, locus YPL078C, strain atp4, active compounds read low 0.969 | S. cerevisiae deletion strains, locus YPL106C, strain sse1, active compounds read low 0.955 | S. cerevisiae deletion strains, locus YPL240C, strain hsp82, active compounds read low 0.998 | S. cerevisiae deletion strains, locus YPL241C, strain CIN2, active compounds read low 0.99 | S. cerevisiae deletion strains, locus YPL256C, strain CLN2, active compounds read low 0.982 | S. cerevisiae deletion strains, locus YPR119W, strain clb2, active compounds read low 0.984 | S. cerevisiae deletion strains, locus YPR141C, strain kar3, active compounds read low 0.972 | S. cerevisiae deletion strains, locus YPR163C, strain tif3, active compounds read low 0.969 | S. cerevisiae deletion strains, locus YPR167C, strain met16, active compounds read low 0.963 | S. cerevisiae deletion strains, strain wtn01, active compounds read low 1.02 | S. cerevisiae strains, strain wild type, active compounds read low 0.989
